Assay outcomes deposited in PubChem BioAssay by several laboratories.
Shown are actives, neighbours in structure and some others; about 0.5% of the full set was active somewhere.
AddAB inh = less growth of phage-infected E. coli with AddAB. E. coli expressing H. pylori AddAB, absorbance growth. AID 435030. 0.29% of 330,000 active. inhibition, % at 11.9 µM; in the data active = inhibition above about 12%;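 note: 0% = vehicle wells of infected cells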
E coli growth-1 = bacterial growth inhibition, counter-screen for AddAB inhibitors; E. coli V3065 growth, OD600 absorbance, 18 h; inhibition, % at 11.9 µM; 0.27% of 330,000 active; AID 449728;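 active = inhibition above the campaign's mean inhibition across all tested compounds plus 3 SD, cut at about 9.9% in these data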;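 note: uninfected addAB+ strain grown without phage in ampicillin broth; 0% = DMSO wells and 100% = ciprofloxacin 0.95 µg/ml wells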
phage Ecoli inh = E. coli growth loss with phage present | growth absorbance | inhibition, % at 11.9 µM | 0.26% of 360,000 active; in the data active = inhibition above about 11%
Tat transport = blocks Tat-dependent protein export in E. coli; AID 488895; 0.036% of 340,000 active; inhibition, % at 10 µM; E. coli MC4100 TorA-mCherry Tat export, fluorescence;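 active = mean replicate inhibition at least 50% and at least half of replicates individually reaching 50%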;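 note: exported cargo escapes ClpAP degradation while cytoplasmic cargo is degraded and loses fluorescence; 0% = median of neutral control wells and 100% = median of NaSCN control wells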
E coli growth-2 = E. coli growth inhibition; Escherichia coli growth, OD600, 23 h; active compounds read low; 0.21% of 330,000 active; OD600 absorbance (concentration not given with the values);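 active = OD600 absorbance below the run mean of sample wells minus 3.6 SD, in any replicate, cut at about 0.56 in these data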
AddAB confirm = growth loss of T4-infected E. coli expressing H. pylori AddAB, confirmed; shares compounds with AddAB inh; E. coli V3065 expressing H. pylori AddAB, T4 phage, OD; T4 phage with gene 2 nonsense mutations; inhibition, % at 11.9 µM; 64% of 880 active;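 active = mean inhibition above a set limit taken from the earlier primary screen, cut at about 13% in these data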;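 note: higher means less bacterial growth since AddAB block lets phage replicate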
RecBCD counter = counter-screen: growth loss of RecBCD+ E. coli with mutant T4 phage; 73% of 880 active; E. coli V66 + mutant T4 phage, OD growth; shares compounds with AddAB inh; inhibition, % at 11.9 µM;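 active = mean inhibition above the mean of solvent-only control wells plus 3 SD, cut at about 4% in these data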;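 note: optical density read after an 18 h incubation at 37 °C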
Bact viability = reduces bacterial viability, AddAB inhibitor counter-screen | absorbance (AddAB counterscreen) | 35% of 880 active | inhibition, % at 11.9 µM | shares compounds with AddAB inh | AID 488956; in the data active = inhibition above about 25%
The depositor's hits bear a star.

For O=C(NNC(=O)C1CCN(S(=O)(=O)c2c(Cl)cccc2Cl)CC1)c1ccccc1O the results were AddAB inh 13*, E coli growth-1 10, phage Ecoli inh 10, Tat transport 2, E coli growth-2 0.69, AddAB confirm 9, RecBCD counter 6.2* and Bact viability 6.
For COCCN=c1scc(-c2cccs2)n1N=C(C)c1ccco1 the results were E coli growth-2 0.68.
For Cc1occc1C(=O)N/N=C/c1c(O)ccc2ccccc12 the results were AddAB inh 17*, E coli growth-1 14*, phage Ecoli inh 10, Tat transport 2, AddAB confirm 17*, RecBCD counter 16* and Bact viability 9.
For O=C(COC(=O)c1ccccc1NC(=O)c1ccco1)NCC1CCCCC1 the results were AddAB inh 97*, E coli growth-1 98*, phage Ecoli inh 0, Tat transport -6, E coli growth-2 0.68, AddAB confirm -2, RecBCD counter 2 and Bact viability 0.
Screening O=C(/C=C/c1ccccc1)NC(=S)NNC(=O)c1cccnc1 returned AddAB inh -3, E coli growth-1 -6, phage Ecoli inh -4, Tat transport 4 and E coli growth-2 0.72.
`Cc1ccc(S(=O)(=O)N2C(c3cccs3)CC=C(C(=O)O)C2c2ccccc2)cc1` (stereo unspecified) gave E coli growth-2 0.67.
Screening CC(=Cc1ccc(C(=O)O)cc1)c1ccc2c(c1)C(C)(C)CCC2(C)C returned E coli growth-2 0.72.
For C#Cc1ccc(C2C=C(C(=O)OCC=C)OC(OCC)C2CCCO)cc1 (stereo unspecified) the results were E coli growth-2 0.67.
For CC(C)CC(NC(=O)OC(C)(C)C)C(=O)NC(CO)C(O)C1CC1C(=O)NC1CC1 (stereo unspecified) the results were E coli growth-2 0.69.
`CCOCCCNC(=O)Cn1cc2c(n1)CCCC2` gave AddAB inh 14*, E coli growth-1 4, phage Ecoli inh 1, Tat transport 2, E coli growth-2 0.71, AddAB confirm -2, RecBCD counter 1 and Bact viability -2.
`Cc1cccc(-c2cc(=O)c(C(=O)O)cn2-c2ccc(F)cc2F)c1` gave AddAB inh 4, E coli growth-1 1, phage Ecoli inh 2, Tat transport 7 and E coli growth-2 0.56.
For Brc1cc(Br)c2nc(-c3cccs3)ccc2c1 the results were AddAB inh 2, E coli growth-1 3, phage Ecoli inh 0, Tat transport -8 and E coli growth-2 0.76.
`CCC(Sc1nc2c(cnn2-c2ccc(Cl)cc2)c(=O)[nH]1)C(=O)OC` (stereo unspecified) gave AddAB inh 97*, E coli growth-1 43*, phage Ecoli inh 2, Tat transport -12, E coli growth-2 0.84, AddAB confirm 0, RecBCD counter 1 and Bact viability 0.
Screening O=C(Nc1ccc(Cl)cc1)ON=C1CCCC1 returned AddAB inh 23*, E coli growth-1 9, phage Ecoli inh 4, Tat transport -8, E coli growth-2 0.66, AddAB confirm -2, RecBCD counter 1 and Bact viability -2.
`NS(=O)(=O)c1cc2c(cc1Cl)NCNS2(=O)=O` gave AddAB inh 55*, E coli growth-1 38*, phage Ecoli inh 3, Tat transport -9, E coli growth-2 0.71, AddAB confirm 100*, RecBCD counter 6.2* and Bact viability 75*.
For CC1CN(C(C)CO)C(=O)c2cc(NC(=O)CCC(F)(F)F)ccc2OC1CN(C)S(=O)(=O)c1ccc(Cl)cc1 (stereo unspecified) the results were E coli growth-2 0.65.
For O=C(Nc1nnc(-c2cccs2)o1)c1cccc(F)c1 the results were AddAB inh 16*, E coli growth-1 5, phage Ecoli inh 8, Tat transport 12, E coli growth-2 0.35*, AddAB confirm 9, RecBCD counter 14* and Bact viability 7.
O=[N+]([O-])c1ccc(SNc2ccccc2)c([N+](=O)[O-])c1 was read as phage Ecoli inh 3 and Tat transport 3.
COc1ccc2[nH]c3c(c2c1)CCNC3c1ccc([N+](=O)[O-])o1 (stereo unspecified) was read as AddAB inh 41*, E coli growth-1 10*, phage Ecoli inh 4, Tat transport 5, AddAB confirm 14*, RecBCD counter 3 and Bact viability 1.
`C#CCOCCOCCOCCNc1nc(N2CCN(C(=O)C(C)n3cc(CCCN=C(N)N)nn3)CC2)nc(N2CCN(C(=O)C(C)n3cc(CCCN=C(N)N)nn3)CC2)n1` (stereo unspecified) gave E coli growth-2 0.67.
For C[C@@H]1Cc2c(O)c(O)cc(O)c2C(=O)O1 the results were AddAB inh 4, E coli growth-1 -2, Tat transport 2 and E coli growth-2 0.77.
Cc1ccc(OCC(=O)Nc2ccc3c(c2)CCC3)c([N+](=O)[O-])n1 was read as AddAB inh 1, E coli growth-1 1, phage Ecoli inh 5, Tat transport -3 and E coli growth-2 0.69.
For C#CCOCCOCCOCCNc1nc(N2CCN(C(=O)C(C)n3cc(CCC(=O)O)nn3)CC2)nc(N2CCN(C(=O)C(CCCCN)n3cc(CCCC)nn3)CC2)n1 (stereo unspecified) the results were E coli growth-2 0.64.
Oc1c(C(Nc2nccs2)c2ccc(C(F)(F)F)cc2)ccc2cccnc12 (stereo unspecified) was read as phage Ecoli inh 9, Tat transport -1 and E coli growth-2 0.7.
`COc1cc(NS(=O)(=O)c2ccc(NC(=S)NC(=O)c3sc4ccccc4c3Cl)cc2)ncn1` gave AddAB inh 13*, E coli growth-1 5, phage Ecoli inh 8, Tat transport 6, E coli growth-2 0.72, AddAB confirm -2, RecBCD counter 2 and Bact viability 0.
CCN1CCN(C2=C(NS(=O)(=O)c3ccc(Br)cc3)C(=O)c3ccccc3C2=O)CC1 was read as AddAB inh 14*, E coli growth-1 11*, phage Ecoli inh 7, Tat transport -7, E coli growth-2 0.7, AddAB confirm 3, RecBCD counter 2 and Bact viability -2.
O=C(CSc1nnc(-c2cccnc2)o1)Nc1ccc(F)cc1 was read as phage Ecoli inh 4.
For CC(=O)Nc1ccc(SC(CCN2CCC(C(C)(C)C)CCC2=O)c2ccccc2)cc1 (stereo unspecified) the results were E coli growth-2 0.67.
